Screening results (PubChem)
Rows were chosen to be rich in hits. Some 12% of all compounds tested hit in one or more screens of this group.
Lmaj promast = Leishmania major promastigote growth inhibition, primary screen. inhibition, % at 10 µM. Leishmania major promastigotes, resazurin fluorescence viability. 200,000 tested, 9% active. AID 1063, 2008; in the data active means inhibition above about 50%;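 further: promastigotes grown with compound for 44 hours at 28 °C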
Insulin prom up = insulin promoter activators in MIN6 cells, imaging, high-content screening, mouse beta cells; z-score at 5 µM; 190,000 tested, 0.3% active; AID 1625, 2009; MIN6 insulin promoter-GFP reporter; hits give high values;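 active means z-score above 3 at 5 µM with at least 500 cells counted in the well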
Insulin prom inh = inhibitors of insulin promoter-driven GFP, primary screen, imaging, TRM-6 cells (human fetal islet line), eGFP reporter, cell count | reporter expression induced with tamoxifen | inhibition, % at 2 µM | 130,000 tested, 0.9% active;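 active means inhibition above the mean plus 3 SD, with well images judged a real hit on visual review, cut at about 60% in these data, passing the limit was not always enough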
ROMK mod = ROMK potassium channel modulators, primary screen, cell-based, thallium flux, MLSMR library | ATP-sensitive inward rectifier potassium channel 1 (Homo sapiens), P48048 | Tet-inducible ROMK, thallium flux fluorescence; actives lie on both sides | B-score at 10 µM | 130,000 tested, 2% active | AID 1918, 2009;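 active means signal ratio slope over the read window, or its plate-corrected B-score, at least 3 SD from the plate mean, either direction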;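 further: B-score of the F/F0 ratio slope over 7 to 12 s after thallium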
Target sequence (P48048 whole entry, looked up): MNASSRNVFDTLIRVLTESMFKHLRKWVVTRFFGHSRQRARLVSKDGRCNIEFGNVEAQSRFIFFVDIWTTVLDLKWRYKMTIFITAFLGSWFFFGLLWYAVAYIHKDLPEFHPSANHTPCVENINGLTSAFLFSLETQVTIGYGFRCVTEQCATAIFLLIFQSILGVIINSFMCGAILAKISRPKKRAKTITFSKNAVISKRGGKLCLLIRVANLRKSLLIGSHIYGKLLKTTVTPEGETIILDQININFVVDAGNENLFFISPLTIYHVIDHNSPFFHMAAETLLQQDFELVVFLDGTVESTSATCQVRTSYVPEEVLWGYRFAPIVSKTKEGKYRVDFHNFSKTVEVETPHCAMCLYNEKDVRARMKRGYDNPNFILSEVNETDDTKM
WT yeast gro inh = growth inhibition of WT strain, primary screen, mitochondrial fusion inhibitor project, WT and mutant strains, chemical genetic; inhibition, % at 10 µM; mitochondrial fusion phenotypic screen; 190,000 tested, 2.1% active; AID 1362, 2008; in the data active means inhibition above about 58%; tested in S. cerevisiae
Cl transport mod = KCC2 cotransporter modulators, thallium flux, primary screen, cell-based, HEK293 KCC2, FluoZin-2 fluorescence, MLSMR; Solute carrier family 12 member 5 (Homo sapiens), Q9H2X9; KCC2 cells, thallium flux FluoZin-2 fluorescence; B-score of Tl+ flux slope (higher = more flux/activation; lower = inhibition) at 10 µM; 190,000 tested, 2.2% active; AID 1456, 2008;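 active means thallium flux slope and its plate-corrected score both differing from the plate sample mean at a set confidence after two filtering rounds, in either direction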;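 further: slope of fluorescence scaled to starting intensity during 10 to 20 s after thallium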
Numbers without * were called inactive; u = inconclusive; x = no result given.

SMILES | Lmaj promast | Insulin prom up | Insulin prom inh | ROMK mod | WT yeast gro inh | Cl transport mod
CCOc1ccc(C2c3c(oc4ccccc4c3=O)C(=O)N2c2ccc(C)cn2)cc1OC (centres undefined) | 80* | -1.4 | x | x | 20 | 0.24
O=[N+]([O-])c1cc(S(=O)(=O)N2CCCCC2)ccc1NCCCN1CCOCC1 | 75* | -0.56 | -33 | -0.52 | 5 | -0.66
COCn1c(=O)c2c(nc(SC3=NCCS3)n2Cc2ccccc2C)n(COC)c1=O | 17 | x | 20 | x | 24 | x
COc1ccccc1NS(=O)(=O)c1cc(NC(=O)c2sc3cc(Cl)ccc3c2Cl)ccc1C | 2 | 0.01 | -11 | 0.03 | 3 | 0.57
CCOc1ccc(S(=O)(=O)Nc2cc(S(=O)(=O)N(CC)CC)ccc2N2CCCC2)cc1 | 95* | -0.09 | -12 | -0.31 | 11 | 0.87
Cc1nnc2sc(-c3ccc(NC(=O)c4ccc(-c5ccc(Br)cc5)o4)cc3)nn12 | 13 | x | 27 | x | x | x
CCOC(=O)C1(Cc2cccc(Cl)c2)CCCN(C(=O)CCOC)C1 (centres undefined) | -6 | -0.87 | x | -0.54 | -1 | -0.44
CC(C)CNS(=O)(=O)c1ccc(CCC(=O)NCC2CCCO2)cc1 (centres undefined) | 0 | -0.48 | -24 | x | -11 | 1.2
CCN1CCCC1CNS(=O)(=O)c1ccc(C(=O)Nc2ccccc2)cc1 (centres undefined) | 5 | -0.87 | -500 | x | 10 | 0.83
Cc1ccc(C2=Nc3ccccc3N=C(C(Cl)Cl)C2)cc1 | 8 | x | 82* | -0.64 | 25 | -0.43
Cc1ccc(Cl)cc1N1CCN(C(=S)NCc2ccco2)CC1 | -4 | -0.17 | 26 | -0.047 | 21 | 0.58
COc1cc(CCN2C(=O)N[C@@H](CCc3ccccc3)C(C(C)=O)=C2C)cc(OC)c1OC | -4 | -0.6 | 9 | 0.58 | 12 | -0.88
COc1cccc(-c2ccc(SCC(=O)c3ccccc3)nn2)c1 | 17 | 0.28 | 78* | 0.22 | 30 | 0.84
CN(C)c1ccc(C(CNS(=O)(=O)c2ccc(F)c(F)c2)c2c[nH]c3ccccc23)cc1 (centres undefined) | 8 | 0.47 | -43 | 0.084 | 74* | -0.072
Cc1c(NC(=O)c2ccc(N(C)S(=O)(=O)c3ccccc3)cc2)c(=O)n(-c2ccccc2)n1C | 0 | x | 30 | 1.4 | -5 | 2.4
Cc1cc(C)cc(NC(=S)N(Cc2ccc(Cl)cc2)Cc2ccc(C(=O)O)cc2)c1 | 2 | -0.35 | x | -0.69 | 12 | -0.39
CCOC(=O)C1=C(Cc2ccc(Cl)cc2)C(=O)c2ccccc2C1=O | 91* | 0.35 | -50 | -1.6 | 14 | x
CN1CCN(c2ncnc3c2cnn3-c2ccc(Cl)cc2)CC1 | 88* | -0.2 | x | x | 22 | -0.81
Cc1ccc2cccc(OCC(=O)N3CCc4ccccc43)c2n1 | 5 | x | 36 | 0.37 | -2 | -1.2
COc1ccc(N2CCN(CC(=O)Nc3ccc(SC(F)F)cc3)CC2)cc1 | -2 | 0.26 | x | x | 10 | 0.098
Cc1cc(NS(=O)(=O)c2ccc(NC(=O)c3cc(-c4ccccc4Cl)nc4ccccc34)cc2)no1 | 60* | -0.14 | -31 | x | 12 | 0
CCOc1cc(/C=N/NC(=O)c2cccc([N+](=O)[O-])c2)ccc1OS(=O)(=O)c1ccccc1 | 78* | 1.1 | x | -0.25 | -3 | -1.3
N=c1n(CC(=O)c2cccc([N+](=O)[O-])c2)c2ccccc2n1Cc1ccccc1 | 63* | -1.7 | 0 | x | 20 | 1.3
CC1CCc2nc3ccccc3c(C(=O)OCC(=O)N3CCc4ccccc43)c2C1 (centres undefined) | 4 | -7.3 | -23 | x | 1 | -0.069
COc1ccc(-c2c(C(C)=O)c(C)nc3sc4c(=O)[nH]nnc4c23)cc1 | 59* | -0.24 | -12 | -0.0072 | -9 | -1
SMILES | Lmaj promast | Insulin prom up | Insulin prom inh | ROMK mod | WT yeast gro inh | Cl transport mod
c1ccc(Nc2nc(N3CCCCC3)nc(N3CCNCC3)n2)cc1 | 100* | -0.82 | x | -2.8 | 15 | x
Cc1cc(NC(=O)C2Oc3ccccc3OC2C)no1 (centres undefined) | 11 | 0.28 | 9 | 0.67 | 13 | 0.089
O=C(c1ccc(S(=O)(=O)N2CCCCC2)cc1)N1CCN(CCN2C(=O)c3cccc4cccc(c34)C2=O)CC1 | 13 | -1.2 | x | 0.18 | 36 | -0.051
CCC/C(=N/NC(=O)c1ccccc1Cl)c1ccccc1 | 95* | 0.04 | x | x | -16 | -0.27
CCn1cc(C(=O)N=c2sc3ccccc3n2C)c(=O)c2ccc(C)nc21 | 89* | x | 11 | x | x | -0.1
COc1ccc2c(c1)N(C)/C(=C1/SC(=NCc3ccccc3)N(c3ccccc3)C1=O)S2 | -8 | -0.78 | -34 | x | 14 | 0.16
CC[n+]1ccc(/C=C/c2ccc(N(C)C)cc2)c2ccccc21 | 100* | u | x | -1.3 | 87* | -1.3
Cc1nc(N/C(N)=N/S(=O)(=O)c2ccc([N+](=O)[O-])cc2)nc2ccccc12 | 54* | -1.1 | 30 | -0.7 | 9 | -1.6
CC(=O)Nc1ccc(NC(=O)c2ccccc2Sc2ccc([N+](=O)[O-])cc2Cl)cc1 | 94* | -0.15 | 9 | x | -4 | -1.2
NC(=O)[C@@H]1CCCCNc2c(F)cc([N+](=O)[O-])cc2C(=O)N[C@@H](CC(=O)O)C(=O)N[C@@H](CCC(=O)O)C(=O)N1 | -5 | 0.56 | -127 | -1.1 | -10 | 0.025
CCOc1ccc(C(=O)NCCN2CCOCC2)cc1 | -5 | 0.33 | x | 0.21 | -4 | 1.1
O=[N+]([O-])c1ccc(/C=N/Nc2nc(N3CCCCC3)nc(N3CCCCC3)n2)o1 | 100* | 1.4 | 18 | -0.47 | 70* | -1.5
CCc1noc(C)c1C(=O)N1CCCC(C(=O)c2ccc(OC)c(F)c2)C1 (centres undefined) | -5 | 0.79 | x | 0.11 | 7 | x
COc1ccc(C)cc1-n1nnnc1SCC(=O)c1ccc2c(c1)OCCO2 | 7 | 0.46 | x | x | 2 | -1.6
Fc1ccc(N=C2NN=C(c3cc(F)ccc3F)CS2)cc1 | 3 | -0.71 | x | x | 80* | 1
COc1ccc2c(c1OC)C(=O)OC2Nc1nc(-c2ccc(-c3ccccc3)cc2)cs1 (centres undefined) | 52* | 0.08 | -11 | -1.2 | 74 | -2.8
O=[N+]([O-])c1ccc(NCCCNS(=O)(=O)c2ccc(Cl)cc2)c(Cl)c1 | 94* | -2.3 | x | x | 60* | 0.51
COc1ccccc1C(=O)NCC(=O)N/N=C/c1cc(Br)ccc1OC(=O)/C=C\c1ccco1 | 92* | -0.05 | -63 | 0.78 | 26 | -0.33
S=C(Nc1ccc(Cl)cc1)N(CCCN1CCOCC1)Cc1ccco1 | 96* | -1 | 24 | -0.77 | 4 | 0.13
CCN1CCN(CC(O)COc2cccc(OC)c2)CC1 (centres undefined) | 2 | -0.46 | -52 | x | -10 | 1.2
CCOc1ccc2nc(-c3ccccc3)[nH]c2c1 | 31 | 0 | 86* | 2.5 | 1 | x
COc1cc(C(=O)NCCCc2nc3ccccc3n2Cc2cc(C)ccc2C)cc(OC)c1OC | 69* | 0.67 | -48 | -0.41 | -8 | -0.53
CCOc1ccc(CCNS(=O)(=O)c2ccc3c(c2)NC(=O)CC(=O)N3)cc1OCC | -5 | -0.56 | -22 | 0.95 | 2 | 0.18
